Assay results taken from the supplement of paper PMC3545927.
This is one part of the list. How many sequences the whole screen found active is unknown.

B1: HC475 (peptide)
chain: CAIRMYVGGVAGNASASA
B2: HC404 (peptide)
chain: CAWHYPPKPCAGNASASA
B3: HC917 (peptide)
chain: CADSSVLCECAGNASASA
B4: HC141 (peptide)
chain: CAEVVTATWVAGNASASA
B5: HC1310 (peptide)
chain: CAETWKKPDYAGNASASA
B6: HC2074 (peptide)
chain: CAVVCCSMKYAGNASASA
B7: HC2023 (peptide)
chain: CAVVACSMSYAGNASASA
B8: FS-1081 (peptide)
chain: CASKGRIRRRAGNASASA
B9: FS-302 (peptide)
chain: CASRGRRRRRAGNASASA
B10: FS-1490 (peptide)
chain: CASRSRRRRRAGNASASA
B11: HC889 (peptide)
chain: CACVTQTVDFAGNASASA
B12: HC591 (peptide)
chain: CAIPPLNVRGAGNASASA

Molecular target: furin, P09958
Sequence (P09958 whole entry): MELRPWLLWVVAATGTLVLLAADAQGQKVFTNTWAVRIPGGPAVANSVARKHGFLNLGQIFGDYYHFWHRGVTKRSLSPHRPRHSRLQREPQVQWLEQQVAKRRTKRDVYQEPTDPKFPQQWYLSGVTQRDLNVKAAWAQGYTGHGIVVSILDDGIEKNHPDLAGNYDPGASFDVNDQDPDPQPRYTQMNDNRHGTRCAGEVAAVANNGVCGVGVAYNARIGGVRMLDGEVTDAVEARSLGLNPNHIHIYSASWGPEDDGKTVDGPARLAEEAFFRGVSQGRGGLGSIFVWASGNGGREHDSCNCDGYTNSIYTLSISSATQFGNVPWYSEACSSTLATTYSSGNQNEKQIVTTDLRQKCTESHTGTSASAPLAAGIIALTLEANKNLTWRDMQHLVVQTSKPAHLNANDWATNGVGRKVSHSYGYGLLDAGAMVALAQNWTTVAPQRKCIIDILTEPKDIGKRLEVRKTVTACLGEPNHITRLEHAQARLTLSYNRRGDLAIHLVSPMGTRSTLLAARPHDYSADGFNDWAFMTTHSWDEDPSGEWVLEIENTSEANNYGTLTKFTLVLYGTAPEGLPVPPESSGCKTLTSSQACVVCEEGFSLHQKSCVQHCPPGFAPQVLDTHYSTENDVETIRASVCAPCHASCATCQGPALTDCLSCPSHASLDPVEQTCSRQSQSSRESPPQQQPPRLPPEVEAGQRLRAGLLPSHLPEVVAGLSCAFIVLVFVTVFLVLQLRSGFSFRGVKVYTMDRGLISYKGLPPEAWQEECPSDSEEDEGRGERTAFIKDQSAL
Assay: furin cleavage Z-score vs untreated control; higher = more cleavage, active = 3.5 or more, inactive = 1 or less, 8 variable residues between constant flanks
Procedure, shortened: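 To give the cleavage Z-score, log read counts were set against furin-free reactions, lowess-adjusted and scaled by median absolute deviation. These counts came from PCR adapter-tagged, sequenced DNA released when purified furin cut 8-mer peptides fused to a cDNA oligonucleotide and held on magnetic beads by their N-terminus. Digests were 0.01 ml, 1:10 enzyme:substrate, in 50 mM HEPES pH 7.5 with CaCl2 and NaCl, for 7.5, 15 or 30 min.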

Sequence | furin cleavage Z-score (7.5 min) | furin cleavage Z-score (15 min) | furin cleavage Z-score (30 min)
B1 | -0.513 (inactive) | -1.17 (inactive) | -0.0738 (inactive)
B2 | 2.21 | 0.243 (inactive) | -0.391 (inactive)
B3 | -0.488 (inactive) | 0.33 (inactive) | -0.601 (inactive)
B4 | 0.437 (inactive) | 0.0461 (inactive) | -0.276 (inactive)
B5 | -0.221 (inactive) | -1.55 (inactive) | -1.15 (inactive)
B6 | 0.109 (inactive) | 0.25 (inactive) | 0.72 (inactive)
B7 | 1.53 | 0.103 (inactive) | 1.35
B8 | 8.99 (active) | 8.1 (active) | 8.52 (active)
B9 | 4.34 (active) | 2.4 | 4.26 (active)
B10 | 8.08 (active) | 8.87 (active) | 7.6 (active)
B11 | 0.399 (inactive) | -1.73 (inactive) | 0.371 (inactive)
B12 | -2.18 (inactive) | -0.0771 (inactive) | -0.417 (inactive)
